Each structure is given as a SMILES string. ± gives the standard deviation of the averaged measurements.
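Further: End-point A600 read in BHI broth at 37 °C with 2% DMSO, inhibition computed as (1 − OD with compound plus ceftriaxone ÷ OD with ceftriaxone only) × 100.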

This experiment has as its system Listeria monocytogenes 10403S. The experiment can be described thus: growth inhibition relative to ceftriaxone-alone control; higher = stronger potentiation of ceftriaxone growth inhibition. Particulars: 10 µM; ceftriaxone 1 ug/ml; 12 h.
For `CS(=O)(=O)Nc1ccc(-c2ccc3c(NC(=O)C4CC4)n[nH]c3c2)cc1`, the growth inhibition worked out at 38.6 ± 43%.
Then `COc1cc(N2CCN(C(C)C)CC2)ccc1Nc1nc(Nc2cccc(F)c2C(=O)O)c2cc[nH]c2n1`, with -0.452 ± 1.2%.
With `CNC(=O)c1cc(Oc2ccc(NC(=O)Nc3ccc(Cl)c(C(F)(F)F)c3)c(F)c2)ccn1` [Regorafenib (BAY 73-4506)] the figure was 85.5 ± 3.7%; with `Cn1c(=O)c(F)c(Nc2ccc(I)cc2F)c2c(=O)n(C[C@@H](O)CO)cnc21`, 23 ± 13%.
With `Cc1ccc2c(c1)/C(=N/Nc1ccc(S(N)(=O)=O)cc1)C(=O)N2` the figure was 2.4 ± 3.2%.
For `CNC(=O)c1cncc(/C=C/c2ccccc2Cl)c1`, the growth inhibition was -3.04 ± 0.74%.
With `CCn1nnc2c(N3CCOCC3)nc(-c3ccc(NC(=O)Nc4ccc(C(=O)N5CCN(C)CC5)cc4)cc3)nc21` the figure was 20.2 ± 19%; with `CC(C)c1ccc2c(c1)NC(=O)/C2=N/Nc1ccc(S(N)(=O)=O)cc1`, -0.275 ± 0.88%.
With `Nc1nccc(-c2c(-c3ccc(F)cc3)ncn2C2CCC(O)CC2)n1` (stereo unspecified), the growth inhibition is -2.07 ± 1.6%.
With `Nc1nonc1-c1nc2cnccc2n1C1CC1`, the growth inhibition was -9.63 ± 4.1%.
For `O=C1NC(=O)C(c2ccccc2[N+](=O)[O-])=C1Nc1ccc(O)c(Cl)c1`, the growth inhibition is 52.5 ± 49%.
`CCC[C@H](NC(=O)/C(C#N)=C/c1cccc(Br)n1)c1ccccc1`: the growth inhibition is 99.32 ± 0.54%.
Then `Oc1cccc(-c2nc(-c3ccccc3)[nH]c2-c2ccncc2)c1`, with -3.01 ± 1.1%; and `Cn1cnc(N)c2ncnc1-2` [3-Methyladenine], with 4.53 ± 5.3%; and `Cc1csc(-c2nnc(Nc3ccc(Oc4ncccc4-c4ccnc(N)n4)cc3)c3ccccc23)c1`, with 64 ± 34%.
With `COc1ccc(-c2ccc3ncc4c(c3c2)n(-c2ccc(N3CCNCC3)c(C(F)(F)F)c2)c(=O)n4C)cn1` the figure was 28.5 ± 9.7%.

The values above are taken from the supplement of paper PMC5641865, “A screen for kinase inhibitors identifies antimicrobial imidazopyridine aminofurazans as specific inhibitors of the Listeria monocytogenes PASTA kinase PrkA” (The Journal of Biological Chemistry, 2017).
